The record followed here is PubChem BioAssay (NCI).

Molecules are shown by their SMILES. About 83,000 compounds went through this panel and 20% of them were active in at least one assay; those are over-represented in the sample as a whole.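 Assay: single dose, 48 h. Readout: percent growth (0 = no net growth; negative = cell death). Active: <10.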 Unmarked numbers belong to inactive results. The source made the active and inactive calls.

What all share (assay): NCI-60 one-dose screen, 48 h (100 = growth as untreated, 0 = no growth, -100 = all killed)
Experiment [1] has as its system MOLT-4 leukemia. The conditions noted are these: 10 µM.
For experiment [2], the system named is OVCAR-8 ovarian. Particulars: 10 µM.
The test system of experiment [3] is OVCAR-5 ovarian. The conditions noted are these: 10 µM.
The subject of experiment [4] is OVCAR-4 ovarian. Particulars: 10 µM.
Experiment [5] concerns SK-OV-3 ovarian. The conditions noted are these: 10 µM.
Experiment [6] deals with IGROV1 ovarian. The conditions noted are these: 10 µM.
The test system of experiment [7] is OVCAR-3 ovarian. Particulars: 10 µM.
In experiment [8] the test system is HS 578T breast. Particulars: 10 µM.
In experiment [9] the test system is T-47D breast. Particulars: 10 µM.
Experiment [10] deals with MDA-MB-435 melanoma. Particulars: 10 µM.
Experiment [11] relates to SW-620 colon. Particulars: 10 µM.
In experiment [12] the test system is MCF7 breast. The conditions noted are these: 10 µM unless noted.
Experiment [13] has as its system KM12 colon. Particulars: 10 µM.
The test system of experiment [14] is NCI/ADR-RES ovarian. The conditions noted are these: 10 µM.
Experiment [15] has as its system HCT-116 colon. The conditions noted are these: 10 µM.
Experiment [16] has as its system HCC-2998 colon. Particulars: 10 µM.
For experiment [17], the system named is BT-549 breast. The conditions noted are these: 10 µM.
In experiment [18] the test system is RPMI-8226 leukemia. The conditions noted are these: 10 µM.

For the molecule `Oc1c(I)cc(I)cc1I`, the growth was 98.9% in [1]; 101% in experiment [2]; 98.6% in experiment [3]; 104% in experiment [4]; 109% in experiment [5]; 112% in experiment [6]. Further, the growth was 124% in experiment [7]; 119% in [8]; 103% in experiment [9]; 113% in experiment [10]; 107% in experiment [11]; 95.4% in [12]. The growth in experiment [13] is 110%.

For the molecule `O=[N+]([O-])/C=C/c1ccc(Cl)cc1[N+](=O)[O-]`, the growth in [1] is 2.69% (active); in [2], 17.8%; in [3], 75.2%; in experiment [4], 10% (active); in experiment [5] it was 99.2%; in experiment [6] it was 17.8%. In addition, the growth in experiment [7] is -31.5% (active); in experiment [8], -6.61% (active); in experiment [14], 32.1%; in experiment [9], -6.41% (active); in [10], 76.8%; in experiment [11], -90.2% (active). Besides, the growth in experiment [15] was -100% (active); in experiment [16], 105%; in [13], 29.1%.

Turning to `CC/C(=C/c1ccc(OC)cc1OC)[N+](=O)[O-]`, the growth is 6.34% (active) in experiment [1]; 18.4% in experiment [2]; 35.9% in experiment [3]; 93.7% in experiment [4]; 124% in [5]; 39.6% in experiment [6]. In addition, the growth in [7] is 58.7%; in [8], 77.6%; in experiment [14], 41.8%; in [9], -12.9% (active); in experiment [17], 37.1%; in experiment [10] it was 46%. Also, the growth in experiment [11] was -20.1% (active); in [12], 0.465% (active); in [15] it was -58.8% (active); in experiment [16], 102%; in experiment [13] it was 25.5%.

For the molecule `O=[N+]([O-])c1ccc(Br)c([N+](=O)[O-])c1`, the growth in [1] was 68.4%; in experiment [2], 91.9%; in experiment [3] it was 108%; in experiment [4] it was 103%; in experiment [5] it was 113%; in experiment [6], 63.5%. In addition, the growth is 87.8% in [7]; 105% in experiment [8]; 99% in experiment [14]; 54.4% in experiment [9]; 102% in [10]; 44.4% in [11]. Moreover, the growth was 32.3% in experiment [15], 96.2% in experiment [16] and 53.6% in experiment [13].

For `O=[N+]([O-])c1ccc(N2CCOCC2)c2c1no[n+]2[O-]`, the growth in experiment [1] is 3.12% (active); in experiment [2], 28.1%; in [3], 43.8%; in [4], -6.35% (active); in [5], 7.59% (active); in experiment [7], -34.3% (active). The growth in experiment [8] is 1.69% (active); in experiment [14], 16.3%; in experiment [9], 2.59% (active); in experiment [10] it was 29.2%; in [11], 3.22% (active); in experiment [15], -25.9% (active). Further, the figures for the growth in experiment [16] and in experiment [13] were -49.1% (active) and -73.5% (active), respectively.

Consider `Cc1ccc(NC(=O)CBr)cc1`, for which the growth is 98.4% in experiment [1]; 102% in experiment [18]; 109% in [3]; 102% in [4]; 86.1% in experiment [5]; 112% in [7]. Besides, the growth in [8] was 107%; in experiment [14] it was 106%; in experiment [9] it was 98.5%; in experiment [17], 139%; in [10] it was 102%; in experiment [11], 92.8%. Moreover, the growth in experiment [12] was 93.5%; in experiment [15] it was 106%; in experiment [16], 113%; in experiment [13], 109%.

`COc1cc(/C=C/[N+](=O)[O-])cc(Br)c1OC`: the growth was 10% in experiment [1]; 31.2% in experiment [2]; 65.4% in experiment [3]; 60.3% in experiment [4]; 94.7% in [5]; 1.74% (active) in experiment [6]. Moreover, the growth in experiment [7] is 69.9%; in experiment [14] it was 60.2%; in experiment [9] it was 16.3%; in experiment [10] it was 11%; in experiment [12], 8.38% (active); in [15], -91.7% (active). Moreover, the growth in [16] was -90.9% (active); in experiment [13], 15.2%.

As for `CC/C(=C/c1ccc(OC)cc1)[N+](=O)[O-]`, the growth in experiment [1] was 3.8% (active); in experiment [2] it was 1.78% (active); in experiment [3], 10.9%; in experiment [4], 62%; in [5] it was 104%; in experiment [6], 11.7%. The growth in experiment [7] is -54.6% (active); in experiment [8], 90.2%; in [14], 30.3%; in [9], -43.7% (active); in [10], 15.1%; in [11], -76.8% (active). Also, the growth in [15] was -81.3% (active); in [16], 85.1%; in experiment [13], 33.8%.

With `[O-][n+]1ccccc1S`, the growth was 32.1% in experiment [1]; 17.2% in [2]; 59.1% in [3]; 36.2% in experiment [4]; 91.1% in [5]; 6.4% (active) in experiment [6]. Also, the growth was 16.9% in [7]; 64% in experiment [8]; 37% in experiment [14]; 53.4% in experiment [9]; 93.5% in [17]; 53.8% in [10]. In addition, the growth is 42% in [11]; 25.3% in experiment [12]; -9.38% (active) in experiment [15]; 76.7% in [16]; 46.5% in [13].

For the molecule `CS(=N)(=O)CCC(N)C(=O)O` (stereo unspecified), the growth in [1] is 112%; in experiment [2], 98%; in experiment [3], 85.3%; in experiment [4], 104%; in experiment [5] it was 108%; in [6], 87.5%. Further, the growth was 115% in experiment [7]; 104% in experiment [8]; 100% in experiment [14]; 111% in experiment [9]; 99.8% in experiment [10]; 103% in [11]. Also, the growth is 97.1% in experiment [15], 92.7% in [16] and 115% in [13].
